Experiment [1] addresses Albumin (Bos taurus) (UniProt P02769). Nature of the experiment: bovine serum albumin binders on microarray, profiling panel, artefact control for SMM control protein annotation, biochemical, small-molecule microarray, Alexa647 label, 635/667 nm fluorescence (AID 1118).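 Note: score merges 667 nm emission intensity and signal-to-noise per printed compound spot.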 The conditions noted are these: BSA-A647 binding, fluorescence 635 nm, higher = more signal.
A short description of experiment [2]: small-molecule microarray binders of probe aXIP, primary screen, biochemical, NeuroSMM set, 635/667 nm fluorescence (AID 1119).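 Note: probe is the protein aXip251-270 applied at 1 µg/mL to compound-printed slides; binding of probe to printed compounds measured as 667 nm fluorescence plus signal to noise.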 The conditions noted are these: higher = more signal, called active from +8 up or from −8 down.
Experiment [3] is described as follows: small-molecule binders of probe aNOTCH3, primary screen, biochemical, small-molecule microarray, 635/667 nm fluorescence (AID 1120).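 Note: probe is a biotin-tagged antibody raised against NOTCH3 rather than NOTCH3 protein; score merges spot fluorescence near 667 nm with spot signal to noise.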 The conditions noted are these: higher = more signal.
The nature of experiment [4]: small-molecule binders of probe aNOTCH2, primary screen, biochemical, small-molecule microarray, 635/667 nm fluorescence (AID 1121).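 Note: score merges feature fluorescence read at 667 nm with its signal to noise.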 The conditions noted are these: higher = more signal.
In experiment [5] the target is Carbonic anhydrase 2 (Homo sapiens) (UniProt P00918). Nature of the experiment: CAII small-molecule binders, profiling panel, biochemical, small-molecule microarray, Alexa647-labelled CAII (AID 1122). The conditions noted are these: CAII-A647 binding fluorescence, higher = more signal.
Experiment [6] in a line: COS7 lysate on small-molecule microarray, probe aHis, 635 nm (AID 1123).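 Note: z-score combines 667nm fluorescence intensity with signal-to-noise per printed compound spot.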 The conditions noted are these: COS7 cell lysate, fluorescence, higher = more signal.
Experiment [7] can be described thus: compound binding in COS7 lysate, probe aLAP1, primary screen, cell lysate, small-molecule microarray (AID 1124).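 Note: lysate comes from COS7 cells expressing LAP1 and is applied at 0.3 µg/mL; score merges spot fluorescence near 667 nm with signal-to-noise over triplicate slides.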 The conditions noted are these: probe aLAP1, fluorescence, higher = more signal.
Experiment [8] has as its system Sam68 (KHDRBS1). Briefly: Sam68 small-molecule binders, primary screen, biochemical, small-molecule microarray, 635 nm fluorescence (AID 1125).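 Note: score merges 667 nm channel intensity with signal to noise over triplicate slides.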 The conditions noted are these: small-molecule microarray binding, higher = more signal.
Experiment [9] deals with Chordin-like protein 2 (CHRDL2). Nature of the experiment: CHRDL2 small-molecule binders, primary screen, biochemical, small-molecule microarray, 635 nm fluorescence (AID 1126).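 Note: printed compound slides probed with Chrdl2 protein at 4 µg/mL for 1 h at 4 C; score merges 667 nm emission intensity with signal to noise over three replicate slides.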 The conditions noted are these: small-molecule microarray binding, fluorescence 635 nm; higher = more signal.
The target in experiment [10] is Concanavalin-A (Canavalia ensiformis) (UniProt P02866). Nature of the experiment: ConA small-molecule binders, primary screen, artefact control for SMM control protein annotation, biochemical, small-molecule microarray, Alexa647 label, 635 nm (AID 1127).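 Note: z combines 667 nm emission intensity with signal-to-noise across three replicate slides.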 The conditions noted are these: ConA-A647 binding fluorescence, higher = more signal.
Chain of Concanavalin-A (Canavalia ensiformis) (P02866 whole entry, looked up): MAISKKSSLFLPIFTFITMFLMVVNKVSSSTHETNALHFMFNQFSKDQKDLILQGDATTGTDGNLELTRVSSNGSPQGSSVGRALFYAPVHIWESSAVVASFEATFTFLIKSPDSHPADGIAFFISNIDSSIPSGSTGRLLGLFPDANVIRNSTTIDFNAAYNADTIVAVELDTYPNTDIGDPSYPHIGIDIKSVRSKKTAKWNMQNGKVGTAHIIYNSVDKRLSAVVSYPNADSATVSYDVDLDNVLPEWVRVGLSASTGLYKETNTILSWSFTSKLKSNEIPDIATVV
A short description of experiment [11]: anti-His antibody binders, primary screen, artefact control for SMM control protein annotation, biochemical, small-molecule microarray, 635 nm fluorescence (AID 1128).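 Note: score merges feature fluorescence with signal-to-noise for each printed compound spot.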 The conditions noted are these: anti-His Alexa647 antibody binding, higher = more signal.
In experiment [12] the test system is Human papillomavirus type 1a E7 protein (residues 1-88). Nature of the experiment: HPV1a E7 small-molecule binders, primary screen, biochemical, small-molecule microarray, residues 1-88, 635 nm (AID 1129). The conditions noted are these: small-molecule microarray binding, fluorescence 635 nm; higher = more signal.
Experiment [13] has as its target Focal adhesion kinase 1 (Homo sapiens) (UniProt Q05397). Nature of the experiment: small-molecule microarray binders of FAK, primary screen, biochemical, 635/667 nm fluorescence, BSA, DTT (AID 1130).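 Note: composite of spot emission at 667 nm and signal to noise over triplicate slides.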 The conditions noted are these: PTK2 binding, 635 nm fluorescence, higher = more signal.
Experiment [14] concerns Fibrinogen (Alexa647-labelled). Nature of the experiment: fibrinogen binders on compound microarrays, profiling panel, artefact control for SMM control-protein annotation, biochemical, small-molecule microarray, 635/667 nm fluorescence (AID 1131).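 Note: z-score merges 667 nm fluorescence with per-spot signal-to-noise over triplicate slides.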 The conditions noted are these: fibrinogen-A647 binding fluorescence, higher = more signal.
Experiment [15] concerns the target Follistatin (Homo sapiens) (UniProt P19883). Nature of the experiment: follistatin binders on small-molecule microarrays, primary screen, biochemical, small-molecule microarray, 635/667 nm fluorescence (AID 1132). The conditions noted are these: FST binding, 635 nm fluorescence, higher = more signal.
In experiment [16] the target is Fibroblast growth factor 2 (Homo sapiens) (UniProt P09038). Briefly: FGF2 binders on small-molecule microarrays, primary screen, biochemical, small-molecule microarray, 635/667 nm fluorescence (AID 1133). The conditions noted are these: small-molecule microarray binding, FGF2, fluorescence 635/667; higher = more signal.
Chain of Fibroblast growth factor 2 (Homo sapiens) (P09038 whole entry, looked up): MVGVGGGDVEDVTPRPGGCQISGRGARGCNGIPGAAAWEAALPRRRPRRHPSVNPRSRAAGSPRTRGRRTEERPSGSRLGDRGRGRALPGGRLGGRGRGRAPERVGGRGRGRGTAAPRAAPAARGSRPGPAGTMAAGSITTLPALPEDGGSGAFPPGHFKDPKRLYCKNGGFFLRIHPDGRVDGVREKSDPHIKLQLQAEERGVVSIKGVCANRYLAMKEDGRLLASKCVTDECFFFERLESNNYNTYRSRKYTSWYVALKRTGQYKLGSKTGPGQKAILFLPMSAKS
Experiment [17] in a line: mitochondrial membrane potential change in A549 cells, profiling panel, cell-based, JC-1 fluorescence, basal, 24 h, 100 nL (AID 1138).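 Note: A549 lung adenocarcinoma cells under basal conditions with no added stimulus; test concentration not given here.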 The conditions noted are these: higher = more signal.
For experiment [18], the system named is Lefty1. Nature of the experiment: Lefty1 binders on small-molecule microarrays, primary screen, biochemical, small-molecule microarray, 635/667 nm fluorescence (AID 1139). The conditions noted are these: small-molecule microarray binding, fluorescence 635/667; higher = more signal.
In experiment [19] the test system is wheat germ agglutinin (Triticum aestivum), Alexa647-labelled. Nature of the experiment: wheat germ agglutinin binders on compound microarrays, profiling panel, artefact control for SMM control-protein annotation, biochemical, small-molecule microarray, 635/667 nm fluorescence (AID 1140).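 Note: score merges 667 nm feature emission with signal to noise over triplicate slides.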 The conditions noted are these: WGA-A647 binding, 635 nm fluorescence, higher = more signal.

Experiment [20] concerns the target Luciferin 4-monooxygenase (Photinus pyralis) (UniProt P08659). Briefly: firefly luciferase enzyme inhibitors, primary screen, biochemical, luminescence, purified enzyme, 2006 set (AID 1141).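 Note: cell-free assay with purified firefly luciferase at 100 ng per well in PBS; test concentration not given here.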 The conditions noted are these: SteadyGlo luminescence, 30 min, higher = more signal, called active from +8 up or from −8 down.

Calls of active or inactive are those of the source.

Chain of Luciferin 4-monooxygenase (Photinus pyralis) (P08659 whole entry, looked up): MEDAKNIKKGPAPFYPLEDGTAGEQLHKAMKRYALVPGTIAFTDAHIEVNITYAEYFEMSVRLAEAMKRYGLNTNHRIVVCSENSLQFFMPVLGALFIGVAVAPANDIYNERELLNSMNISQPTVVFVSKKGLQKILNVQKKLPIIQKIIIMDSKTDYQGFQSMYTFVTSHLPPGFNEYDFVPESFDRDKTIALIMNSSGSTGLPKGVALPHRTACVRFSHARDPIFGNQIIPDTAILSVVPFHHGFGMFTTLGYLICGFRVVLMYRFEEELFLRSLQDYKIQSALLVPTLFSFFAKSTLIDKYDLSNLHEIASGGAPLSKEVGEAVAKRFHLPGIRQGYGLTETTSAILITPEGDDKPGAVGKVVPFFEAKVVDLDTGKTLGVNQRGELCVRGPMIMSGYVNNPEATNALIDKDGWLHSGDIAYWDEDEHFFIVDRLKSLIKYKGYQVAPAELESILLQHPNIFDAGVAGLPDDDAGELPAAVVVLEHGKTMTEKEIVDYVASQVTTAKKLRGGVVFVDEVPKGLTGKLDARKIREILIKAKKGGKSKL
Chain of Focal adhesion kinase 1 (Homo sapiens) (Q05397 whole entry, looked up): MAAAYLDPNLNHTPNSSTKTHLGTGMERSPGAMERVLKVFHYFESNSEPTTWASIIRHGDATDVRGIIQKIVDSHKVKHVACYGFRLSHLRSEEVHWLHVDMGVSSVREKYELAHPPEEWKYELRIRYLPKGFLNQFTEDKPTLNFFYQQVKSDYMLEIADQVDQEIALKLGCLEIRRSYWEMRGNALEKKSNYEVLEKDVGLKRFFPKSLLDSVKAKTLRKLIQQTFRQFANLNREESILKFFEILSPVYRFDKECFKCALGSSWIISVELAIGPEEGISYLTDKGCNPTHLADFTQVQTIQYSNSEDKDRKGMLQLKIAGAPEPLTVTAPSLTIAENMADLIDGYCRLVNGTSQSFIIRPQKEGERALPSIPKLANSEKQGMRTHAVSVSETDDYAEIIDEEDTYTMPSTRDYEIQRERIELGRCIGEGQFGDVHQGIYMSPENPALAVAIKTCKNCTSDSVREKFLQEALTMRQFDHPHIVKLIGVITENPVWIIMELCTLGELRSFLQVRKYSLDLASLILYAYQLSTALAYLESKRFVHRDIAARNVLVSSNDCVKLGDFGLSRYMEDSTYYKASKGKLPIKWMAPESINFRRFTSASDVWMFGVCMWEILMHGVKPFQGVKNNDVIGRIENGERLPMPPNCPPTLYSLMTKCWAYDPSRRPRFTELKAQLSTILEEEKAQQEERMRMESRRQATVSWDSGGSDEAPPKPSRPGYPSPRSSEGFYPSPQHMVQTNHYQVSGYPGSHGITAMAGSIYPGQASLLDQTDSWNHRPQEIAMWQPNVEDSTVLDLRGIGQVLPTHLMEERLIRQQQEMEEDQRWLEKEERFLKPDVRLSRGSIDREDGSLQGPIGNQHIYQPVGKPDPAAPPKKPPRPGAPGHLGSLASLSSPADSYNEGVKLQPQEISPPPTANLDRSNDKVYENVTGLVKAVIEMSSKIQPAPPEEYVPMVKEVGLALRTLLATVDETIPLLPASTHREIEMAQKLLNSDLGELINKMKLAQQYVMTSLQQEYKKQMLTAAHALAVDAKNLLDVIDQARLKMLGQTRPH
Chain of Albumin (Bos taurus) (P02769 whole entry, looked up): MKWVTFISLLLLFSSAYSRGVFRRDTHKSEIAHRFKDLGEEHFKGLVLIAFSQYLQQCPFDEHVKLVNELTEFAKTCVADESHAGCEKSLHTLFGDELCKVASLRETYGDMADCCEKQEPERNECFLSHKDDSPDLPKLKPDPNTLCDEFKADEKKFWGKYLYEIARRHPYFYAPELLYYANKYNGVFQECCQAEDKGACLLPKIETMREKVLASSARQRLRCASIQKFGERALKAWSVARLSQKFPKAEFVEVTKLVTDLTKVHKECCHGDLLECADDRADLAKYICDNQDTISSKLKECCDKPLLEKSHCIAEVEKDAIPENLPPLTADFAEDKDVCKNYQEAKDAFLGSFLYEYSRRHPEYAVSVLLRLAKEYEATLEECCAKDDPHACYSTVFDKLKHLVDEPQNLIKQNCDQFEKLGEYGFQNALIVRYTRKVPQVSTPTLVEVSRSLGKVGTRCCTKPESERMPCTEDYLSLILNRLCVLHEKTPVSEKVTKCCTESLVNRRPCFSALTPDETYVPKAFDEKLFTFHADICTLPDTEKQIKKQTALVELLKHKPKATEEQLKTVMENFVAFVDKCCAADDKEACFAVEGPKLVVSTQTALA
Chain of Follistatin (Homo sapiens) (P19883 whole entry, looked up): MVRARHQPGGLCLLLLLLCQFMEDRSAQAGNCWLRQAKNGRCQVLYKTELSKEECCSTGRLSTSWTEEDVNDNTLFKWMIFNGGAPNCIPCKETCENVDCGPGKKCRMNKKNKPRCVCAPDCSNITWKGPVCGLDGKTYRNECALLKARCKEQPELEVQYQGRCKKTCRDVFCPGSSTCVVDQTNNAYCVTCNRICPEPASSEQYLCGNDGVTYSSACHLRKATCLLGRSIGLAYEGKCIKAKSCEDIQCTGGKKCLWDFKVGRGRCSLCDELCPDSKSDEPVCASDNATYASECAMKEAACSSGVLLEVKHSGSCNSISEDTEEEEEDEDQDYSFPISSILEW

As to `C=CC[C@]1(C(=O)N2CCCCC2)N=C(c2ccc(OCCCO)cc2)O[C@H]1c1ccccc1N=[N+]=[N-]`, the composite z-score in [1] was found to be 0.947; in [3] it was 0.486; in [4], 0.284; in experiment [5] it was 0.789; in experiment [6], 2.81; in [7], 0.941. Besides, the composite z-score in experiment [8] was 1.3; in experiment [9] it was -0.154; in [10], 1.13; in experiment [11], 2.94; in experiment [12] it was 1.26; in experiment [13], 0.426. The composite z-score in [14] came to 1.01; in experiment [15] it was 1.4; in experiment [16], 1.55; in experiment [18] it was 1.48; in experiment [19], 1.37. For the same compound, the composite Z-score in experiment [2] was 0.103 (inactive). Moreover, the values for the z-score in experiment [17] and in [20] were -0.591 and -10 (active), respectively.

For the compound `CC(C)[C@H]1NC(=O)[C@@]23C(=O)N[C@@H](Cc4ccccc4)C2[C@H](C)[C@@]2(C)O[C@H]2C3/C=C/C/C=C\CNC(=O)[C@H](C)NC1=O` (stereo not given in full), the composite z-score in experiment [1] is -0.255; in experiment [3], -0.25; in experiment [4], -0.218; in experiment [5], 0.811; in experiment [6], -0.281; in experiment [7], -0.258. Besides, the composite z-score was -0.762 in experiment [8]; -0.433 in experiment [9]; -0.671 in experiment [10]; 0.661 in [11]; -0.983 in experiment [12]; -0.67 in experiment [13]. Further, the composite z-score in experiment [14] is -0.908; in [15] it was -0.412; in [16], 0.862; in [18] it was -0.62; in experiment [19] it was -1.03. Further, the composite Z-score in experiment [2] was -0.0247 (inactive). Also, the z-score was -0.134 in [17] and -0.0632 (inactive) in experiment [20].

Turning to `O=C1C2C=CC(C(O)C(c3ccccc3)c3ccccc3)N(Nc3ccc([N+](=O)[O-])cc3)C2C(=O)N1c1ccccc1` (stereo not given), the composite z-score in experiment [1] was 0.751; in [3], 0.272; in [4] it was -0.115; in [5], 0.733; in [6] it was 3.13; in experiment [7] it was 0.953. Besides, the composite z-score turned out to be 1.33 in [8]; 0.0427 in experiment [9]; 1.17 in [10]; 1.79 in [11]; 1.24 in experiment [12]; 0.248 in [13]. Besides, the composite z-score in [14] was 0.953; in experiment [15], 1.04; in experiment [16], -0.255; in experiment [18], 0.35; in experiment [19], 1.28. Further, in experiment [2], the composite Z-score was -0.214 (inactive). Besides, the z-score in experiment [17] was -0.351; in experiment [20], 1.66 (inactive).

Take `C=C(/C(=C/C[C@@H](OC(=O)c1ccncc1)c1ccc(CO)o1)c1cnc2ccccc2c1)C(C)C`: the composite z-score in experiment [1] was 0.485; in experiment [3], 0.0225; in experiment [4] it was -0.132; in experiment [5], 0.557; in [6] it was 0.606; in [7] it was 0.367. The composite z-score turned out to be 1.3 in [8]; 1.21 in experiment [9]; 1.17 in experiment [10]; 1.73 in experiment [11]; 0.969 in [12]; 0.462 in experiment [13]. Further, the composite z-score amounted to 0.954 in experiment [14]; 1.32 in experiment [15]; 1.07 in experiment [16]; 0.949 in experiment [18]; 1.4 in [19]. Moreover, the composite Z-score in experiment [2] is 0.0431 (inactive). Besides, the z-score was 0.313 in experiment [17] and -4.43 (inactive) in [20].

Take `C/C(=N\O)C(=O)NCCCCCNC(=O)OCc1ccccc1`: the composite z-score is 0.487 in experiment [1]; 0.0066 in [3]; -0.0942 in experiment [4]; 0.355 in [5]; 0.332 in experiment [6]; 0.199 in experiment [7]. Besides, the composite z-score in [8] was 0.639; in experiment [9], 0.367; in experiment [10], 0.818; in experiment [11] it was 0.443; in [12] it was 0.783; in [13], 0.317. The composite z-score in experiment [14] amounted to 0.825; in [15], 0.7; in experiment [16] it was 0.545; in experiment [18], 0.93; in experiment [19], 0.3. Also, in experiment [2], the composite Z-score is 0.179 (inactive). The z-score in experiment [17] is 2.02; in [20], -1.72 (inactive).

The values above are taken from PubChem BioAssay.
